# Data taken from PubChem BioAssay.
# The source made the active and inactive calls.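 The calls were made as follows, unless noted: active = visually confirmed hit in the image check and inhibition above 20%; inconclusive = visually confirmed hit but inhibition not above 20%; inactive = no visual hit in the image check.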
# Assays:
# [1] = inhibitors of TNFa-induced NFkB p65 translocation, primary screen, imaging, HUVEC, MLSMR starter and 10KST1 sets (AID 438;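 active = inhibition above 20% together with a positive visual image hit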;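 also: compound added about 3h40 before a 20 min TNFalpha stimulation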;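 as to inhibition: signal is the nuclear over cytoplasmic p65 intensity ratio per well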); details: HUVEC TNFa-induced p65 nuclear translocation; cell count: measured here: nuclei count (cytotoxicity indicator), at 2.08 µM; inhibition: at 2 µM, stronger effect = higher value, 0% TNFa-plus-vehicle, 100% no-TNFa wells
# [2] = reduction of polyQ htt aggregates in cells – imaging, exon1htt(103Q)mCFP cells, high-content imaging, primary screen (AID 483;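 active = visual image review flags a hit and inhibition of aggregation exceeds 20%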;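 also: compound exposure lasted 3 days before fixation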;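 as to nuclei count: percent of the per-plate median nuclei count of sample wells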); details: exon1htt(103Q)mCFP cell line, aggregate imaging, at 2 µM; inhibition of aggregation: stronger effect = higher value; nuclei count: measured here: cell count, toxicity
# [3] = endothelial E-selectin expression blockers – imaging, HUVEC, immunofluorescence, MLSMR starter and 10KST1 sets, primary screen (AID 487); details: HUVEC TNFalpha-induced E-selectin immunofluorescence imaging, at 2 µM; inhibition: stronger effect = higher value; nuclei count: measured here: cell number, toxicity;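 as to inhibition: signal is fraction of cell area covered by stained E-selectin grains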;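 as to nuclei count: 100% = median nuclei count of all wells on the same plate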
# [4] = target: Voltage-gated potassium channel subunit beta-2 (Rattus norvegicus) (UniProt P62483); assay: inhibitors of rat Kvbeta2 reductase activity – biochemical, NADPH fluorescence, primary screen (AID 622;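 active = fluorescence slope higher than the sample average by over 3 SD, cut at about -0.22 in these data, passing the limit was not always enough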;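 also: slope of raw intensity against log time taken from 70 to 1610 s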); details: recombinant KvBeta, 4-cyanobenzaldehyde reduction, at 10 µM, stronger effect = higher value
# Chain of Voltage-gated potassium channel subunit beta-2 (Rattus norvegicus) (P62483 whole entry, looked up): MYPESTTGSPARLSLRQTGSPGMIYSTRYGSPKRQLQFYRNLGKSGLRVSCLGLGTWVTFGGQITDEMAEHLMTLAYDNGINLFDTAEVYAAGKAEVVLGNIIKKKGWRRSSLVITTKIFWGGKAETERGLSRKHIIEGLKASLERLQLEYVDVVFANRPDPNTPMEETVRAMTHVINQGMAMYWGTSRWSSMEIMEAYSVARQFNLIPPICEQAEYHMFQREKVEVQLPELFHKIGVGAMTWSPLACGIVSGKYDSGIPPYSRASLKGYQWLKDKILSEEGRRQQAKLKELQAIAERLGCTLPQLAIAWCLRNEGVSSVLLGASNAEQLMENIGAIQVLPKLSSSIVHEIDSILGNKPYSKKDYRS
# [5] = target: Voltage-gated potassium channel subunit beta-2 (Rattus norvegicus) (UniProt P62483); assay: enhancers of rat Kvbeta2 NADPH turnover – biochemical, NADPH fluorescence, primary screen (AID 623;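 active = NADPH fluorescence slope more negative than the mean of all samples by about 3 SD, 99.7% confidence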;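 also: fluorescence intensity change per second fitted from 20 to 320 s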); details: Recombinant KvBeta, NADPH fluorescence decrease slope, 10 min; at 10 µM; stronger effect = lower value
# [6] = target: Alpha-2C adrenergic receptor (Homo sapiens) (UniProt P18825); assay: compounds altering alpha2C-coupled GIRK flux – cell-based, HEK293 alpha2C/GIRK1/2, thallium flux, primary screen (AID 624;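 active = fluorescence slope after compound addition differing from the mean of all screened samples at 99.7% confidence, in either direction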;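 also: slope of fluorescence ratio to pre-addition baseline per second over 15 to 24 s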); details: thallium flux BTC fluorescence, at 10 µM, actives lie on both sides
# Chain of Alpha-2C adrenergic receptor (Homo sapiens) (P18825 whole entry, looked up): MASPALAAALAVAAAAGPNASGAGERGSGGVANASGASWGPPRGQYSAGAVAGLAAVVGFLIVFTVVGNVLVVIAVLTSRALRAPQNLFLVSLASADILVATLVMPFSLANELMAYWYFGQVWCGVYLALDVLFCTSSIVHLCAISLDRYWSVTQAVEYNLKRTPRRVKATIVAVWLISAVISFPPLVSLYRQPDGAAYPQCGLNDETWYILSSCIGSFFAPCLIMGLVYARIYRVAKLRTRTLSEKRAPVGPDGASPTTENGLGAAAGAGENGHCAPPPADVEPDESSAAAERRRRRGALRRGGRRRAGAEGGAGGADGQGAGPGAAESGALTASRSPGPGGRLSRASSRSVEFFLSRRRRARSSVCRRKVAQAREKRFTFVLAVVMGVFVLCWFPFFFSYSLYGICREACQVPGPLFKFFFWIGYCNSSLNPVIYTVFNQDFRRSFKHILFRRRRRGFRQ
# [7] = blockers of RIG-like receptor reporter activation – cell-based, Sendai virus stimulus, luciferase, 10K MLSCN set, TLR/RLR signaling modifier project, primary screen (AID 602276;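 active = inhibition at or above 50% at 10 µM; inactive = inhibition below 50%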;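 also: firefly luciferase from ISG56 promoter only with Renilla not read in this screen; 0% = Sendai virus plus DMSO and 100% = medium plus DMSO without virus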); details: HEK293 RL24 IRF3 luciferase reporter, at 10 µM, stronger effect = higher value
# [8] = TLR3 IRF3 reporter activation blockers – cell-based, poly I:C stimulus, luciferase, 10K MLSCN set, primary screen (AID 602277;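 active = inhibition of the reporter signal at or above 50%; inactive = inhibition below 50%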); details: HEK293-TLR3 RL24 IRF3 luciferase reporter, at 10 µM, stronger effect = higher value
SMILES,cell count [1],inhibition [1],inhibition of aggregation [2],nuclei count [2],inhibition [3],nuclei count [3],fluorescence slope [4],NADPH fluorescence slope [5],slope [6],inhibition [7],inhibition [8]
COc1ccc(C(=O)c2ccc(OC)c(N)c2)cc1N,298,-11.7% (inactive),-64.9% (inactive),3.2%,-187% (inactive),111%,-0.465 (inactive),-7.4e-05 (inactive),0.00541 (inactive),35% (inactive),27.2% (inactive)
Cc1ccccc1CN1CCN(CC(=O)NCc2ccccc2)C1=O,518,-20.8% (inactive),-45.2% (inactive),97.7%,-45.7% (inactive),114%,-0.42 (inactive),-0.000111 (inactive),0.00614 (inactive),2.1% (inactive),24.6% (inactive)
Cc1ccc(-n2ncc3c(=O)[nH]c(SC(C)C)nc32)cc1,716,-23.9% (inactive),2.6% (inactive),82.4%,-18.4% (inactive),126%,-0.455 (inactive),-4.4e-06 (inactive),0.0066 (inactive),7.08% (inactive),21.6% (inactive)
CCOC(=O)c1cc2sc(C)cc2n1CC(=O)Nc1cccc(C)c1C,556,7.5% (inactive),23.7% (inactive),109%,-44.9% (inactive),116%,-0.342 (inactive),-3.2e-05 (inactive),0.00758 (inactive),-2.4% (inactive),12.7% (inactive)
COc1ccccc1C(=O)Nc1ccc(S(=O)(=O)N2CCCC2)cc1,676,2.2% (inactive),7.3% (inactive),114%,-22.4% (inactive),108%,-0.584 (inactive),-2.5e-05 (inactive),0.0037 (inactive),8.65% (inactive),-0.301% (inactive)
CC1(C)CC(=O)C(C=NCC2CCNCC2)=C(O)C1,249,-2.1% (inactive),6.8% (inactive),74.8%,-10.9% (inactive),116%,-0.466 (inactive),-4.9e-06 (inactive),0.00268 (inactive),3.67% (inactive),27.1% (inactive)
COCCN1CCN(c2c(C)c(C)nc3cc(-c4cccc(OC)c4)nn23)CC1,367,-6.1% (inactive),-9.2% (inactive),80.5%,-52.9% (inactive),106%,-0.567 (inactive),-3.9e-05 (inactive),0.0105 (inactive),15.2% (inactive),16.1% (inactive)
COc1ccc(Cn2nnnc2C(c2cc3cc(C)cc(C)c3[nH]c2=O)N2CCOCC2)cc1 (stereo not drawn),762,-12.9% (inactive),33.9% (inactive),113%,-9.5% (inactive),108%,-0.51 (inactive),-6.8e-05 (inactive),0.00452 (inactive),13.8% (inactive),24.9% (inactive)
Cn1cnc2c1c(=O)n(Cc1cccc(Br)c1)c(=O)n2C,320,1.4% (inactive),9.8% (inactive),113%,-17.1% (inactive),122%,-0.38 (inactive),8.1e-07 (inactive),0.00734 (inactive),14.2% (inactive),14.4% (inactive)
CCCCCc1c(C)nc(SCC(=O)O)[nH]c1=O,611,-5.4% (inactive),12.9% (inactive),97.3%,-31.8% (inactive),106%,-0.539 (inactive),3.4e-05 (inactive),0.00694 (inactive),-8.6% (inactive),-1.36% (inactive)
CCOC(=O)c1c(NC(=O)Cn2c(=O)oc3ccccc32)oc(C)c1C(C)=O,365,-5.4% (inactive),-18.8% (inactive),74.1%,1.9% (inactive),119%,-0.484 (inactive),1.5e-05 (inactive),0.00454 (inactive),5.7% (inactive),11.9% (inactive)
CCOc1ccc(S(=O)(=O)NCC2CCCO2)c2cccnc12 (stereo not drawn),365,-1.7% (inactive),-30.7% (inactive),104%,36.8% (inactive),105%,-0.497 (inactive),8e-05 (inactive),0.00707 (inactive),17.5% (inactive),21.3% (inactive)
CC(C)c1ccc(S(=O)(=O)N2CCN(CCC(=O)Nc3ccc(N(C)C)cc3)CC2)cc1,412,-1.6% (inactive),20% (inactive),91.6%,-15.3% (inactive),89.3%,-0.397 (inactive),-2.3e-05 (inactive),0.00369 (inactive),9.08% (inactive),20% (inactive)
Cc1sc2ncn3ncnc3c2c1C,546,-10% (inactive),-1.7% (inactive),41.8%,25.3% (inactive),102%,-0.617 (inactive),-3.8e-05 (inactive),0.00315 (inactive),-16.9% (inactive),-56.2% (inactive)
COc1ccccc1-n1c(=O)[nH]c2c(C(N)=O)nc(CC(C)C)nc21,809,-0.5% (inactive),-23.3% (inactive),105%,2.2% (inactive),117%,-0.58 (inactive),-3e-05 (inactive),0.00821 (inactive),13% (inactive),32.3% (inactive)
COc1ccc(S(=O)(=O)NCCC(=O)NC2CCCCCCC2)cc1,293,2.8% (inactive),13.6% (inactive),95%,-89.3% (inactive),97%,-0.4 (inactive),-8.9e-05 (inactive),0.00674 (inactive),17.8% (inactive),26% (inactive)
CCOC(=O)c1oc2ccccc2c1NC(=O)c1cccc(OC)c1OC,553,-14.1% (inactive),-13% (inactive),104%,23.6% (inactive),82.8%,-0.616 (inactive),-1.9e-05 (inactive),0.00654 (inactive),-0.203% (inactive),-6.33% (inactive)
Cc1csc(NC(=O)C(Cc2ccccc2)n2cccc2)n1 (stereo not drawn),497,-3.7% (inactive),27% (inactive),56.5%,-38.3% (inactive),117%,-0.538 (inactive),-5.3e-06 (inactive),0.0101 (active),1.35% (inactive),-7.22% (inactive)
COc1ccccc1Cn1nnc2c(=O)[nH]c(C3CCN(C(=O)c4ccccc4Cl)CC3)nc21,324,3.2% (inactive),1.4% (inactive),109%,-5.4% (inactive),98%,-0.624 (inactive),-1.1e-05 (inactive),0.00545 (inactive),18.5% (inactive),40.2% (inactive)
Fc1ccc(-c2csc3nnc(SCc4cccnc4)n23)cc1,376,4.4% (inactive),-9.6% (inactive),97.5%,-30% (inactive),116%,-0.312 (inactive),-2.7e-05 (inactive),0.00572 (inactive),1.55% (inactive),20.4% (inactive)
OC(CN1CCN(c2ccccc2)CC1)c1ccc2c(c1)CCN2 (stereo not drawn),604,-1.6% (inactive),9.3% (inactive),82.3%,-60.6% (inactive),108%,-0.571 (inactive),-2.8e-05 (inactive),0.00657 (inactive),6.89% (inactive),32.4% (inactive)
Cc1c(C(=O)N2CCCC2)sc(NC(=O)c2cccs2)c1C#N,706,17.1% (inactive),10.4% (inactive),86.7%,-67.6% (inactive),130%,-0.504 (inactive),-8.5e-06 (inactive),0.00564 (inactive),14.8% (inactive),12.4% (inactive)
Cn1c(SCc2nc3ccccc3c(=O)[nH]2)nnc1-c1ccco1,748,0% (inactive),11.8% (inactive),104%,-141% (inactive),131%,-0.496 (inactive),-6.5e-06 (inactive),0.00622 (inactive),-0.0213% (inactive),25.9% (inactive)
COc1cc(NS(=O)(=O)N2CCCC2)cc(OC)c1OC,712,0.7% (inactive),9% (inactive),95.3%,-115% (inactive),128%,-0.498 (inactive),-1.9e-05 (inactive),0.00502 (inactive),7.48% (inactive),16.9% (inactive)
Cc1ccc(S(=O)(=O)C(C#N)c2nc3ccccc3nc2N2CCCCC2)cc1 (stereo not drawn),273,10.9% (inactive),8.3% (inactive),98.6%,-0.3% (inactive),103%,-0.364 (inactive),2e-06 (inactive),0.00764 (inactive),11.2% (inactive),22.6% (inactive)
CCc1nc(SCC(=O)NCc2ccco2)c2c3c(sc2n1)CCCC3,586,-2.1% (inactive),14.8% (inactive),85.9%,-21.9% (inactive),116%,-0.466 (inactive),-1.1e-05 (inactive),0.00647 (inactive),15.3% (inactive),20.6% (inactive)
CCOC(=O)C(NCc1ccccc1OC)(NC(C)=O)C(F)(F)F (stereo not drawn),279,-1.5% (inactive),14.4% (inactive),97.8%,-72.8% (inactive),125%,-0.616 (inactive),-5.3e-06 (inactive),0.00702 (inactive),5.22% (inactive),4.4% (inactive)
Cc1cc(C)nc(SCC(=O)Nc2ccc(S(=O)(=O)Nc3nccs3)cc2)n1,312,9% (inactive),5.3% (inactive),97.6%,-21.2% (inactive),116%,-0.383 (inactive),-5.8e-05 (inactive),0.00544 (inactive),10% (inactive),32.8% (inactive)
